Measured values taken from PubChem BioAssay AID1434 (Sanford-Burnham Center for Chemical Genomics, 2008).
Values joined by “and” are separate entries in the source; they are usually repeats but may differ in a detail not shown here. Identical values can stand only once. Hit rate of the full screen: of about 220,000 compounds, about 1,600 (0.73%) were called active. The sample holds actives, similar compounds and a random draw of the others, so the mix is not that of the screen.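 The calls were made as follows: active = mean inhibition across duplicate retests at 20 µM reaching about 50% (limit read from the data); inactive = the rest, inconclusive results apart.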

Biological target: Runt-related transcription factor 1 (Homo sapiens) + Core-binding factor subunit beta (Homo sapiens) (UniProt Q01196+Q13951)
Test: inhibitors of RUNX1 Runt–CBFb-SMMHC binding, primary screen, biochemical, FRET, Cerulean-Runt, Venus-CBFb-SMMHC, uHTS (AID 1434);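 also: 0% = DMSO wells and 100% = wells with excess untagged CBFb-SMMHC; inhibitors lower the FRET ratio by blocking Runt binding to CBFb-SMMHC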
Settings: Cerulean-Runt/Venus-CBFb-SMMHC FRET ratio 530/480, 1 h, at 20 µM, stronger effect = higher value

Chain of Runt-related transcription factor 1 (Homo sapiens) + Core-binding factor subunit beta (Homo sapiens) (Q01196 whole entry, looked up): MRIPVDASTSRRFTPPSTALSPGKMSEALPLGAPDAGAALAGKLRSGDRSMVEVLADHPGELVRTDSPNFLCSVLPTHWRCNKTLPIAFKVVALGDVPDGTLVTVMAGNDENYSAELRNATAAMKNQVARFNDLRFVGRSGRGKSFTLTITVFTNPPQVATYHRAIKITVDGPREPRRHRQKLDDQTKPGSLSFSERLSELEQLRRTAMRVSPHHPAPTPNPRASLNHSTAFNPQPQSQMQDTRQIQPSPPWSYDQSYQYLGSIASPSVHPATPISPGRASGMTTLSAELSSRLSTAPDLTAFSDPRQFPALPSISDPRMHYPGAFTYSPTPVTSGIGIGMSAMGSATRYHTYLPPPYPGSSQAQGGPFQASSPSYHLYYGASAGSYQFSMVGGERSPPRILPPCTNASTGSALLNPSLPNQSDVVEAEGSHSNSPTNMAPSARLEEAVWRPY
Chain of Runt-related transcription factor 1 (Homo sapiens) + Core-binding factor subunit beta (Homo sapiens) (Q13951 whole entry, looked up): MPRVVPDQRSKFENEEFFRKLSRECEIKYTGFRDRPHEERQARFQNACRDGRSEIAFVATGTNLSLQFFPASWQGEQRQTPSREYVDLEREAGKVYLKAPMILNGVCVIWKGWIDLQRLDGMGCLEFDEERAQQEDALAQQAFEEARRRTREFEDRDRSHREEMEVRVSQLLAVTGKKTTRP

| SMILES | inhibition | inhibition (retest duplicate average) |
| --- | --- | --- |
| CCn1c(=N)c(S(=O)(=O)c2ccc(F)cc2)cc2c(=O)n3ccccc3nc21 | -20.7% (inactive) | – |
| O=[N+]([O-])c1ccc(N2CCNCC2)cc1NCc1cccnc1 | -3.2% (inactive) | – |
| O=c1c(Cl)c(NCc2ccc(F)cc2Cl)cnn1C12CC3CC(CC(C3)C1)C2 | 3.5% (inactive) | – |
| C=CCNC(=O)COC(=O)c1ccccc1C(=O)N(C)C1CCCCC1 | -5.7% (inactive) | – |
| Cc1cc(C)c2nc(-c3ccco3)cc(C(=O)O)c2c1 | 21.4% (inactive) | – |
| Cc1c(CCC(=O)O)c(=O)oc2cc3occ(-c4ccccc4)c3cc12 | -3.4% (inactive) | – |
| CSc1nc(N)c(C#N)c(-c2ccccc2Cl)c1C#N | 2% (inactive) | – |
| COC(=O)CCCC1=CC2=CC(=O)C(C)(OC(=O)c3cccs3)C(=O)C2=CN1CC(C)C (stereo not drawn) | -2.8% (inactive) | – |
| COc1ccc(C2=NN(c3ccccc3)C(c3cccs3)C2)cc1 (stereo not drawn) | 6% (inactive) | – |
| CCOC(=O)Cc1csc(NC(=O)COc2ccc3c(C)cc(=O)oc3c2)n1 | -11.5% (inactive) | – |
| CCOc1ccc2nc(N3CCCN(C(=O)Nc4ccccc4C)CC3)c(C#N)cc2c1 | 61.6% (active) | 71.5% |
| O=C(NCc1ccco1)c1cccn2c(=O)c3c4c(sc3nc12)CCCC4 | 0.4% (inactive) | – |
| N#Cc1c(C(F)(F)F)cc(-c2ccc(Cl)cc2)nc1SCC(=O)O | 0.8% (inactive) | – |
| CCCc1cc(=S)n2c([nH]c3ccccc32)c1C#N | 81.2% (active) | 153% |
| CCc1cccc2c(=O)c(C(=O)NCCCOC)c[nH]c12 | 1% (inactive) | – |
| NC(=O)COc1ccc2c3c(c(=O)oc2c1)CCCCC3 | -10.6% (inactive) | – |
| O=C(c1ccc(C(F)(F)F)cc1)C1CCCN(C(=O)c2csnn2)C1 (stereo not drawn) | 5.6% (inactive) | – |
| Cc1cccn2c(=O)c3cc(C#N)c(=O)n(CCCN4CCOCC4)c3nc12 | 61.6% (active) | 71.6% |
| CN(C)CCCn1c(N)c(C#N)c2nc(C#N)c(C#N)nc21 | 78.7% (active) | 69.9% |
| COc1ccc(CCNC(=O)Cn2c(=O)n(CC3CCCO3)c(=O)c3ccccc32)cc1OC (stereo not drawn) | -0.7% (inactive) | – |
| COc1ccccc1N1N=C(c2cccs2)CC1c1ccccc1 (stereo not drawn) | 48% (inactive) | – |
| C/C(CC1CC(C)(C)OC1=O)=N/Nc1nc(-c2ccccc2)cs1 (stereo not drawn) | -0.6% (inactive) | – |
| COc1cccc2sc(Nc3nc(C)c(C(C)=O)s3)nc12 | 82.4% (active) | 96.3% |
| CCc1ccc(C2C(C#N)=C(N)N(N(C)C)C3=C2C(=O)CCC3)s1 (stereo not drawn) | -11.9% (inactive) | – |

| SMILES | inhibition | inhibition (retest duplicate average) |
| --- | --- | --- |
| CCOC(=O)c1cc2n(c1N)-c1ccccc1C2=O | 2.2% (inactive) | – |
| COc1ccc(CCn2c(=N)c(C(=O)NCc3ccco3)cc3c(=O)n4cccc(C)c4nc32)cc1 | 142% (active) | 170% |
| Nc1nc(CC(=O)CSc2ccc(Cl)cc2)nc(Nc2ccc(F)cc2)n1 | -7.5% (inactive) | – |
| CC(=O)c1sc(NC(=O)CCCOc2ccccc2C)nc1C | 0% (inactive) | – |
| c1ccc(-n2cccc2)c(N2CCCCC2)c1 | -0.7% (inactive) | – |
| CNC(=O)C(NC(=O)c1ccccc1)=C(C)C | -2.9% (inactive) | – |
| COc1ccc2c(c1)CCc1cn3ncc(C#N)c3nc1-2 | 89.1% (active) | 74.1% |
| Cc1ccc2nc(COc3ccc(N(C)S(=O)(=O)c4ccccc4)cc3)cc(=O)n2c1 | 7.6% (inactive) | – |
| COc1ccc2oc(=O)c(C(=O)N3CCCC3)cc2c1 | 3.9% (inactive) | – |
| CCOC(=O)C(=CNNc1ccsc1C(=O)OC)C(=O)OCC | -1.9% (inactive) | – |
| O=C(O)CC/C(=N\NC(=O)c1ccc(F)cc1)c1ccc(Br)cc1 | -4.7% (inactive) | – |
| O=C(C1CCCO1)N1CCN(C(=S)NC2CC2)CC1 (stereo not drawn) | -0.8% (inactive) | – |
| COc1ccc2c(CC(=O)OCC(=O)NC(N)=O)coc2c1 | 2.1% (inactive) | – |
| O=C(CNC(=O)OCc1ccccc1)Oc1cc2oc(=O)cc(-c3ccccc3)c2cc1Cl | 78.7% (active) | 71.5% |
| COc1c(O)ccc2c1CN1CCc3cc4c(cc3C1C2)OCO4 (stereo not drawn) | 78% (active) | 110% |
| Cc1cc(C)c(C#N)c(N2CCC(C(N)=O)CC2)n1 | 3% (inactive) | – |
| CCOC(=O)C1CCN(CCC(=O)Nc2cccc(C)c2)CC1 | 0.1% (inactive) | – |
| c1ccc2cc3c(NCCN4CCOCC4)ccnc3cc2c1 | 78.2% (active) | 71.5% |
| Cc1ccc(-c2nc3ccccc3[nH]c2=O)cc1 | 3.7% (inactive) | – |
| CC(OC(=O)c1ccc(NS(=O)(=O)c2ccc3[nH]c(=O)[nH]c3c2)cc1)C(=O)Nc1cccc(Cl)c1Cl (stereo not drawn) | -5.6% (inactive) | – |
| CCOC(=O)c1oc2c(CN3CCN(CCO)CC3)c(O)c(CC)cc2c(=O)c1-c1nc2ccccc2s1 | 47.8% (inactive) | – |
| Cc1cc(=O)[nH]c(N/N=C/c2c(C)nn(-c3ccccc3Cl)c2Cl)n1 | -3% (inactive) | – |
| CN1OC(COC(=O)c2ccc(Cl)cc2)CC1c1ccccc1 (stereo not drawn) | 3.2% (inactive) | – |
| O=C(CCc1n[nH]c(=O)[nH]c1=O)N/N=C/c1ccc(Br)o1 | -0.8% (inactive) | – |

| SMILES | inhibition | inhibition (retest duplicate average) |
| --- | --- | --- |
| COCc1[nH]nc2c1C(C1C=CCCC1)C(C#N)=C(N)O2 (stereo not drawn) | 3.6% (inactive) | – |
| CC(=O)c1cc(C#N)c(SCC(=O)Nc2nccs2)nc1C | -3.8% (inactive) | – |
| COc1ccc(C2/C=C\CN(S(=O)(=O)c3cccs3)CC(=O)N2Cc2ccc(F)cc2)cc1 (stereo not drawn) | 2.2% (inactive) | – |
| CCCn1c(=NC(C)=O)c(C(=O)OCC)cc2c(=O)n3ccccc3nc21 | 58.9% (active) | 115% |
| O=C(CCc1ccccc1)Nc1ccc(NC(=O)C2CCCCC2)nc1 | -1% (inactive) | – |
| CN(C)C(=O)c1nc2ccc(Cl)cn2c1CN1CCN(c2ncccn2)CC1 | 0.6% (inactive) | – |
| COCCCNC(=S)NCCNc1nc2cc(C)c(C)cc2cc1C#N | 88.8% (active) | 125% |
| Cc1ccnc(Nc2nc3ccccc3s2)n1 | -5.4% (inactive) | – |
| N#C/C(C(=S)Nc1ccccc1)=C1/NN=C(N2CCOCC2)N1c1ccccc1 | 25.1% (inactive) | – |
| COc1ccc(C(=O)N/N=C2\CCS(=O)(=O)c3ccc(F)cc32)cc1OC | -4.7% (inactive) | – |
| O=c1cc(CN2CCN(S(=O)(=O)/C=C/c3ccccc3)CC2)c2ccc(O)cc2o1 | 130% (active) | 146% |
| COC(=O)COc1ccc2oc(=O)cc(C)c2c1 | 0.6% (inactive) | – |
| CC(C)c1cc(NCc2ccccn2)n2c(nc3ccccc32)c1C#N | 29.3% (inactive) | – |
| O=C(CNC(=O)c1ccc(-c2ccccc2)cc1)OCc1ccc(Cl)cc1 | -1.6% (inactive) | – |
| O=C(CCc1ccccc1)NNc1ccc(F)cc1 | -0.8% (inactive) | – |
| O=C1CC2(CC(c3ccc(Cl)cc3)=NO2)C(=O)N1c1ccccc1 (stereo not drawn) | 2.6% (inactive) | – |
| O=[N+]([O-])c1ccc2c(c1)C(N1CCOCC1)/C(=C/C1(O)CCCCC1)O2 (stereo not drawn) | -4.2% (inactive) | – |
| O=C(O)CCCCCCCCCC[n+]1ccccc1 | -2.3% (inactive) | – |
| Cc1ccc2c(CSc3nncs3)cc(=O)oc2c1 | -1% (inactive) | – |
| CCCCCCCC[n+]1cccc(C(=O)N2c3c(nc(N)[nH]c3=O)NC(C)C2C)c1 (stereo not drawn) | 3.4% (inactive) | – |
| COc1ccc(C(C(=O)NC2CCCCC2)N(C(=O)CCl)c2ccccc2Cl)cc1 (stereo not drawn) | -1.2% (inactive) | – |
| COc1ccc(-c2nn(C)c(=O)c3ccccc23)cc1CNC(=O)C1CCCCC1 | -3.9% (inactive) | – |
| CC(C)(C)c1ccc(/C=C2\Oc3c(ccc(O)c3CN3CCN(CCO)CC3)C2=O)cc1 | 90.1% (active) | 70.6% |
| COc1cc(C(=O)NC(=S)NCc2ccco2)cc(OC)c1OC | 1.1% (inactive) | – |

| SMILES | inhibition | inhibition (retest duplicate average) |
| --- | --- | --- |
| CCc1ccc(C(=O)OCC(=O)NCC(F)(F)F)cc1 | -1.7% (inactive) | – |
| COc1ccc(-n2c(C)nn(CC3CC3)c2=O)cc1 | -6% (inactive) | – |
| COc1ccc(N2C(=O)C(O)C2c2ccc(C)cc2)cc1 (stereo not drawn) | 1.6% (inactive) | – |
| CCC1=C(C(=O)OC)C(c2cc(OC)ccc2OC)C(C#N)=C(N)O1 (stereo not drawn) | -8.1% (inactive) | – |
| CC(=O)N1CCN(S(=O)(=O)c2cccc(C(=O)NC3CCC(C)CC3)c2)CC1 (stereo not drawn) | 4.4% (inactive) | – |
| COCCCn1c(-c2cccs2)nc2nc3ccccc3nc21 | 87.7% (active) | 99.9% |
| CCN1C(=O)/C(=C2/Sc3ccccc3N2CCCS(=O)(=O)O)SC1=S | 82.6% (active) and 93.8% (active) | 113% and 124% |
| C=CCn1c(COc2ccccc2)nnc1SCC(=O)NCC(=O)OCC | 0.8% (inactive) | – |
| N#CC1=C(N)Oc2c(sc3ccccc23)C1c1ccco1 (stereo not drawn) | 9.4% (inactive) | – |
| COC(=O)C1=C(C)OC(N)=C(C#N)C1c1cc(OC)ccc1OC (stereo not drawn) | -18.1% (inactive) | – |
| Cc1cc(C)c(C#N)c(SCc2[nH]nc3c2C(c2ccccc2)C(C#N)=C(N)O3)n1 (stereo not drawn) | -0.2% (inactive) | – |
| CC(C)N(C)C(=O)CCc1nnc(CCc2c[nH]c3ccccc23)o1 | -1.1% (inactive) | – |
| Cc1ccc(C(=O)NCC(=O)OCC(=O)Nc2cccc(S(=O)(=O)N3CCCC3)c2)cc1C | 0.1% (inactive) | – |
| COc1ccc2cc1Oc1ccc(cc1)C[C@H]1c3cc(c(OC)cc3CCN1C)Oc1c(O)c(OC)cc3c1[C@H](C2)N(C)CC3 | -0.6% (inactive) | – |
| O=c1[nH]c(=S)[nH]c2[nH]c(=S)[nH]c12 | 45.1% (inactive) | – |
| CNC(=O)c1cc2c(ccc3ccccc32)oc1=N | 82.8% (active) | 162% |
| C#CCNC(=O)C1=C[C@@H](c2ccccc2)[C@H](CCCO)[C@@H](OCC)O1 | 1.4% (inactive) | – |
| Oc1ccc(Br)cc1C=Nc1ccc2[nH]ncc2c1 | 75.6% (active) | 86.7% |
| CCOC(=O)c1cc2c(=O)n3ccccc3nc2n(CC(C)C)c1=NC(=O)c1c(-c2c(F)cccc2Cl)noc1C | 81% (active) | 58.3% |
| Cc1onc(-c2c(Cl)cccc2Cl)c1C(=O)NNC(=O)c1c(-c2c(Cl)cccc2Cl)noc1C | -0.1% (inactive) | – |
| CCC(C)OC(=O)C(C)Oc1ccc(-c2ccccc2)cc1 (stereo not drawn) | -4.2% (inactive) | – |
| Cc1ccnc(N2CCC(C(=O)NC3CCCCCC3)CC2)n1 | 0.3% (inactive) | – |
